# Screening results from PubChem BioAssay.
# Most compounds without a hit are left out; they make up all but 4% or so of the library.
# NALP1 yeast inh = NALP1 inflammasome inhibitors in reconstituted yeast, colorimetric, S. cerevisiae, triplicate retest. S. cerevisiae NALP1/ASC/caspase-1 growth, X-gal OD620, 72 h. inhibition, % at 10 µM. 280,000 tested, 0.61% active; in the data active = inhibition mostly above about 24%, no sharp cut-off; inactive = mostly below about 32%
# NALP3 yeast inh = NALP3 inflammasome inhibitors in reconstituted yeast, primary screen, luminescence, uHTS; Yeast reconstituted NLRP3/ASC/caspase-1, beta-gal luminescence, 24 h; inhibition, % at 10 µM; 330,000 tested, 0.39% active; AID 2825, 2010;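 active = inhibition of 50% or more; inactive = inhibition below 50%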;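 note: plate controls were induced DMSO wells for no effect and uninduced yeast grown without galactose for full effect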
# tim23-1 inh = growth inhibitors of tim23-1 mutant yeast, primary screen, luminescence, uHTS; S. cerevisiae tim23-1 growth, BacTiter-Glo luminescence, 24 h; inhibition, % at 20 µM; 330,000 tested, 1.3% active;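 active = growth inhibition of the mutant yeast at or above 50%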;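 note: temperature-sensitive mutant grown at 25 °C; plate controls were DMSO-treated mutant yeast for no effect and medium wells lacking yeast for full effect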
# tim10-1 inh = growth inhibitors of tim10-1 mutant yeast, primary screen, luminescence, uHTS. S. cerevisiae tim10-1 ts strain growth, BacTiter-Glo, 24 h. inhibition, % at 20 µM. AID 463190, 2010. 330,000 tested, 2.2% active;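 active = inhibition of at least 40%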;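 note: mutant grown at 25 °C; 0% = DMSO wells with yeast and 100% = wells holding no yeast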
# TIM10 inh = growth inhibitors of isogenic TIM10 control yeast, primary screen, counter-screen for tim10-1 yeast inhibitor project, luminescence, uHTS | S. cerevisiae TIM10 strain growth, BacTiter-Glo luminescence, 24 h | inhibition, % at 10 µM | 330,000 tested, 1.4% active | AID 463195, 2010;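 active = inhibition of 40% or more at the single tested concentration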;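 note: wild-type TIM10 isogenic control strain grown at permissive 25 °C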
# tim10-1 confirm = growth inhibitors of tim10-1 mutant yeast, confirmation, single concentration, luminescence, S. cerevisiae; shares compounds with tim10-1 inh; S. cerevisiae tim10-1 ts strain growth, BacTiter-Glo, 24 h; inhibition, % at 20 µM; 7,400 tested, 56% active; AID 463213, 2010;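 active = inhibition of yeast growth at or above a set limit in either of two repeat tests at 20 µM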;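 note: tim10-1 mutant grown at permissive 25 °C to find synthetic lethal compounds; 0% = DMSO yeast wells and 100% = medium wells without yeast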
# tim10 confirm = growth inhibitors of wild-type TIM10 yeast, confirmation, counter-screen for tim10-1 synthetic lethality project, single concentration, luminescence, S. cerevisiae. shares compounds with TIM10 inh. S. cerevisiae tim10 strain growth, BacTiter-Glo luminescence, 24 h. inhibition, % at 10 µM. 4,600 tested, 63% active;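 active = inhibition of yeast growth at or above a set limit in either of two replicates at 10 µM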;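 note: this counterscreen used the strain with wild-type TIM10; 0% = yeast with DMSO and 100% = medium wells lacking yeast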
# An asterisk follows results filed as active; · = not tested or not shown.
SMILES,NALP1 yeast inh,NALP3 yeast inh,tim23-1 inh,tim10-1 inh,TIM10 inh,tim10-1 confirm,tim10 confirm
O=C(Nc1cc(-c2nc3ncccc3o2)ccc1Cl)c1cccs1,-6.5,26.1,32.2,-2.5,1.7,·,·
COc1cccc(Nc2nc(-c3ccccc3O)nc3ccccc23)c1,2.9,12.4,6.7,-23.9,12.6,·,·
Cc1ccc2nc(N3CCN(Cc4nnnn4Cc4ccccc4)CC3)c(C#N)cc2c1,7.2,12.2,32.1,57.9*,51.0*,53.9*,-13.8
COc1ccc(C(C#N)=C2C=CC(=NO)C=C2)cc1,·,43.2,44.5,50.5*,81.2*,54.5*,90.8*
O=C(Cn1c2ccccc2c2nc3n(c(=O)c21)CCS3)Nc1ccccc1C(F)(F)F,10.8,5.4,24.6,21.5,7.8,·,·
Clc1ccc(Nc2nc(C3CC3)cs2)cc1,31.5,20.4,47.9,53.7*,43.1*,48.8*,19.6
Cc1ccc(-n2nc(-c3cccs3)cc2C(=O)NCC2CCCO2)c(C)c1 (stereo not given),38.0,4.6,7.0,40.7*,36.9,28.1,·
CC(C)c1ccc(N(CC(=O)N2CCN(Cc3ccccc3)CC2)S(C)(=O)=O)cc1,8.9,20.5,13.3,13.2,8.2,·,·
COc1ccccc1C/C(N)=N/OC(=O)COc1ccc(C)cc1C,·,6.9,37.4,48.5*,43.3*,42.2*,35.1*
O=Nc1c(O)n(Cc2ccc(Cl)cc2Cl)c2ccccc12,7.3,2.1,38.2,51.9*,41.6*,18.5,39.0*
COc1ccccc1C(=O)Nc1ccc(S(=O)(=O)N2CCCCC2c2cccnc2)cc1 (stereo not given),2.0,12.0,37.8,63.5*,63.1*,70.5*,78.3*
Cc1cc(C)nc(SC2=CS(=O)(=O)c3ccccc32)n1,25.3,16.1,20.9,15.3,27.9,·,·
Cc1cc(C)cc(NC(=O)c2cc(S(=O)(=O)NCc3ccco3)ccc2F)c1,-6.5,9.1,41.3,46.0*,38.7,40.1*,·
Cc1ccc(O)c(C2=Nc3ccccc3N=C(c3cccc([N+](=O)[O-])c3)C2)c1,13.6,-3.3,3.2,40.2*,13.7,17.7,·
Cc1ccc(S(=O)(=O)NC(=O)Nc2cc(C)no2)cc1,3.3,-3.3,0.9,-10.7,1.9,·,·
O=C(N/N=C/c1sc(N2CCCCC2)nc1-c1cccs1)C1CC1,31.2*,11.9,48.1,47.4*,47.2*,36.0*,36.5*
COc1ccc(-n2c(=O)c3c4c(sc3n3c(=S)[nH]nc23)CCCC4)cc1,11.6,15.5,30.1,40.0,48.2*,37.3*,18.4
NCCCCCc1nnc(SCc2ccc(Cl)cc2Cl)o1,20.0,30.9,-2.1,18.1,4.9,·,·
CCOC(=O)/C(=C/c1c(C)n(C)c2ccc([N+](=O)[O-])cc12)C(C)=O,21.1,17.4,48.5,58.2*,53.6*,37.2*,40.2*
O=C(NC1CCCC1)c1cccc(Oc2ccccc2)c1,2.0,32.3,38.5,45.8*,42.0*,26.1,32.2*
N/C(=N\OC(=O)CC1CCCCC1)c1cccc(Br)c1,1.1,13.3,41.0,62.1*,73.0*,66.9*,61.9*
Cc1cccc(NC(=O)/C(C#N)=C/c2cccc([N+](=O)[O-])c2)n1,15.6,9.8,39.8,30.5,7.4,·,·
CC(C)(C)c1cc(CCC(=O)NN)cc(C(C)(C)C)c1O,8.8,23.6,8.3,4.4,-19.2,·,·
O=[N+]([O-])c1cccc(-c2nc(-c3cccs3)c(-c3cccs3)[nH]2)c1,2.0,-12.9,14.4,28.3,37.9,·,·
Cc1cc(NC(=O)CSCC(=O)Nc2nc3ccccc3[nH]2)no1,·,8.9,2.3,-22.3,-13.1,·,·
SMILES,NALP1 yeast inh,NALP3 yeast inh,tim23-1 inh,tim10-1 inh,TIM10 inh,tim10-1 confirm,tim10 confirm
O=C(CN1CCCCC1)Nc1nnc(-c2ccccc2)s1,-11.6,27.0,3.6,12.4,-13.4,·,·
CCOC(=O)Cn1ncc2c3ccccc3n(CC(=O)OCC)c2c1=O,1.0,4.8,7.7,11.1,-14.7,·,·
COC(=O)c1nn(-c2ccccc2)c(Cl)c1/C=N/OCc1ccc(C)cc1,-1.3,7.7,27.6,23.7,10.9,·,·
Oc1c(Cl)cccc1C=Nc1cc(C(F)(F)F)ccc1N1CCCC1,20.5,-5.9,32.9,22.4,22.4,·,·
Cc1ccc(Cl)cc1NC(=O)CCN1C(=O)C2C3CCC(C3)C2C1=O (stereo not given),3.7,0.5,6.9,-2.4,3.8,·,·
COCOc1cc(O)c(C(=O)/C=C/c2ccccc2)c(OCOC)c1,·,18.5,43.2,50.2*,36.6,41.2*,·
O=C(c1cc(COc2ccc(F)cc2Cl)on1)N1CCC(OCc2cccnc2)CC1,17.7,-6.5,3.0,53.2*,52.0*,47.8*,52.5*
c1ccc(-c2nnn(C34CC5CC(CC(C5)C3)C4)n2)cc1,8.0,8.8,22.2,46.6*,27.4,12.4,·
CNc1cnn(-c2ccccc2)c(=O)c1Cl,8.0,5.6,30.4,-5.5,-0.2,·,·
CC1(C)CC(=O)C(N=Nc2ccc(Br)cc2)=C(O)C1,-5.7,21.1,3.3,-4.8,-22.6,·,·
Cc1nc2c(F)c(F)c(C(F)(F)F)c(F)c2[nH]1,14.0,20.2,30.0,24.2,4.1,·,·
COc1ccccc1Nc1nc(N)nc(CN2CCC(C)CC2)n1,-8.0,-8.7,12.4,12.4,-18.8,·,·
O=C(c1cc(COc2ccc(F)cc2Cl)on1)N1CCCCC1c1cccnc1 (stereo not given),18.1,18.4,43.0,39.2,26.1,·,·
COc1ccccc1OCc1nc(C#N)c(N2CCCC2)o1,2.6,25.4,15.5,6.1,-3.3,·,·
COc1ccccc1/C=C/CN1CCCC(CCC(=O)NCc2ccccc2F)C1 (stereo not given),-21.4,-4.6,12.3,51.8*,43.1*,35.6*,29.1
